How the values were obtained:
Experiment in all cases: log2 ratio of Biotin-Ahx-Ub-VS probe labelling (fragment/DMSO); higher = less target engagement (more negative = stronger competition), active = hit call of the paper (q ≤ 0.05, log2 ratio ≤ -1)
Settings in all cases: compound concentration: 200 uM; treatment time: 3 h
USP42 = target: T1, USP42 (UniProt Q9H9J4)
T1 sequence (whole entry): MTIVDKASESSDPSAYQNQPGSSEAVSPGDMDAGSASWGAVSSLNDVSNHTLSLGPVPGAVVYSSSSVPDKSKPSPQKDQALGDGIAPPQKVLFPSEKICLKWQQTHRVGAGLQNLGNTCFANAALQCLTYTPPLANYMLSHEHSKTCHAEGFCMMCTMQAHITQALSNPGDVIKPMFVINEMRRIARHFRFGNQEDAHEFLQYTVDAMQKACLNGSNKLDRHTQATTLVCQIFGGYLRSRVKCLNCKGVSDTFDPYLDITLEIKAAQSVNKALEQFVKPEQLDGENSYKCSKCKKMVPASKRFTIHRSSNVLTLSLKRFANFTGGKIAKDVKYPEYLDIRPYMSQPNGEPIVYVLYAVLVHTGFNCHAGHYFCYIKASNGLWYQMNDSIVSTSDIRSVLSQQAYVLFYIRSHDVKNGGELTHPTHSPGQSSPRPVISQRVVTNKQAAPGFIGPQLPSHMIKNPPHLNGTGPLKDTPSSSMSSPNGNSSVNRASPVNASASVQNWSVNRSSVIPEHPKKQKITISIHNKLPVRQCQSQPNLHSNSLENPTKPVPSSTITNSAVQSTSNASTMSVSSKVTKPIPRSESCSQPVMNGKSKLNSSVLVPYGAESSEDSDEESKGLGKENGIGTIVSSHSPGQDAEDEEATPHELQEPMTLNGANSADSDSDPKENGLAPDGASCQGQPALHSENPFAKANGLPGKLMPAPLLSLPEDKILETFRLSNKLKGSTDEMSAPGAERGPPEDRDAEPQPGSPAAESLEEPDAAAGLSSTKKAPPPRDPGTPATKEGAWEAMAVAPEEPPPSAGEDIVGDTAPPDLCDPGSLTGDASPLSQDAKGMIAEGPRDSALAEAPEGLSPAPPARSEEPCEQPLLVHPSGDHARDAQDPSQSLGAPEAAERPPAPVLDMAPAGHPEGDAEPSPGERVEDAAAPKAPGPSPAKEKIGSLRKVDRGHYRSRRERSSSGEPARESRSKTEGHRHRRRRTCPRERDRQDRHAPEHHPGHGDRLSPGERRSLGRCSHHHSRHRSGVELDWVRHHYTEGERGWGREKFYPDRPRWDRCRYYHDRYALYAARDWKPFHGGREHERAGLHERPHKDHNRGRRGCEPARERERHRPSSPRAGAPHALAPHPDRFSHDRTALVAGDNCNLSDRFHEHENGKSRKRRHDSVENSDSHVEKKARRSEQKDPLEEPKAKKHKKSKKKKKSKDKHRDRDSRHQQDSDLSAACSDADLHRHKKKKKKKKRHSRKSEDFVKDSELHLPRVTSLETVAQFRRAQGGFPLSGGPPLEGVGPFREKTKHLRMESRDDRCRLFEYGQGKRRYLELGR
Procedure, shortened: (§1)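 HEK293T lysate in Tris/CHAPS/IGEPAL buffer with protease inhibitors (495 µg per sample) was given fragment at 200 µM or vehicle for 3 h, in triplicate. It then received Biotin-Ahx-Ub-VS at 0.5 µM final for 1 h. Labelled DUBs were NeutrAvidin-enriched, digested with LysC and trypsin, and run by diaPASEF LC-MS/MS. Values are average log2 fragment/vehicle ratios by unpaired t-test on global-median-normalised Spectronaut quantities of proteins with ≥2 unique peptides.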

USP46 = USP46 (UniProt P62068)
Procedure, shortened: as §1

USP47 = target: T2, USP47 (UniProt Q96K76)
T2 sequence (whole entry): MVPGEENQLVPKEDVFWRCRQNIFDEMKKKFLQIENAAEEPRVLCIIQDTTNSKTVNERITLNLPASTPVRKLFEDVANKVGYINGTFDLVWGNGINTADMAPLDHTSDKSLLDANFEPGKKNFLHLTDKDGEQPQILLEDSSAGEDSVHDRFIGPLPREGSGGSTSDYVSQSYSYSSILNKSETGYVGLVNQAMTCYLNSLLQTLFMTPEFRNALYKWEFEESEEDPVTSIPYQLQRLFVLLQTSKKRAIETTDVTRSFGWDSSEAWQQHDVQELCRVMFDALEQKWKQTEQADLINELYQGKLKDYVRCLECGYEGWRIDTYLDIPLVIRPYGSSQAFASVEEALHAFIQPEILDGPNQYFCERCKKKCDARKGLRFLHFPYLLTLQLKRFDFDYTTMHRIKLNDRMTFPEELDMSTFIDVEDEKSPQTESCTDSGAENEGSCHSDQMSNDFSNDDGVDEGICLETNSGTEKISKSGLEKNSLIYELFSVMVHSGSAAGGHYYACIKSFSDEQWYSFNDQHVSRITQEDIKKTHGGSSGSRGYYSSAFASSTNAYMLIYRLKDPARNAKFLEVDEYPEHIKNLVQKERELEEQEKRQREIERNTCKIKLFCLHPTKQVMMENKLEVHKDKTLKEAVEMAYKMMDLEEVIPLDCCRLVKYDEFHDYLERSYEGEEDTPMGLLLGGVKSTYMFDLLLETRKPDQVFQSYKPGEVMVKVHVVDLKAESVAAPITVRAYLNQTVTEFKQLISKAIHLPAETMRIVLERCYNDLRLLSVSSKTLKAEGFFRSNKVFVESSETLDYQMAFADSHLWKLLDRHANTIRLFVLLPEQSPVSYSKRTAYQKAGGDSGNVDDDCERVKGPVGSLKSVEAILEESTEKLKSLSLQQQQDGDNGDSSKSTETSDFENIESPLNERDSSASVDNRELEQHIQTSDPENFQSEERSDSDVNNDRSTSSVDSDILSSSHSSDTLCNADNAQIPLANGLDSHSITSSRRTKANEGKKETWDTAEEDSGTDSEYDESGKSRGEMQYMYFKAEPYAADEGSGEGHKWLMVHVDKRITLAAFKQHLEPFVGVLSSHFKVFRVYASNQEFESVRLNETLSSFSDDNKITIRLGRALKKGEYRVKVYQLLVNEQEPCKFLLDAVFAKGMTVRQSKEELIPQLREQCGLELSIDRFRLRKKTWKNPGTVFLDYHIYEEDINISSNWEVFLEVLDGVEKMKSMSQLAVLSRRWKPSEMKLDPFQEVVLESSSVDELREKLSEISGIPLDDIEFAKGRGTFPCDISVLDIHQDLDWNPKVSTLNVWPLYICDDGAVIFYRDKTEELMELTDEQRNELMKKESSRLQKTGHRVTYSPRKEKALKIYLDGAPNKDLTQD
Procedure, shortened: as §1

USP48 = target: T3, USP48 (UniProt Q86UV5)
T3 sequence (whole entry): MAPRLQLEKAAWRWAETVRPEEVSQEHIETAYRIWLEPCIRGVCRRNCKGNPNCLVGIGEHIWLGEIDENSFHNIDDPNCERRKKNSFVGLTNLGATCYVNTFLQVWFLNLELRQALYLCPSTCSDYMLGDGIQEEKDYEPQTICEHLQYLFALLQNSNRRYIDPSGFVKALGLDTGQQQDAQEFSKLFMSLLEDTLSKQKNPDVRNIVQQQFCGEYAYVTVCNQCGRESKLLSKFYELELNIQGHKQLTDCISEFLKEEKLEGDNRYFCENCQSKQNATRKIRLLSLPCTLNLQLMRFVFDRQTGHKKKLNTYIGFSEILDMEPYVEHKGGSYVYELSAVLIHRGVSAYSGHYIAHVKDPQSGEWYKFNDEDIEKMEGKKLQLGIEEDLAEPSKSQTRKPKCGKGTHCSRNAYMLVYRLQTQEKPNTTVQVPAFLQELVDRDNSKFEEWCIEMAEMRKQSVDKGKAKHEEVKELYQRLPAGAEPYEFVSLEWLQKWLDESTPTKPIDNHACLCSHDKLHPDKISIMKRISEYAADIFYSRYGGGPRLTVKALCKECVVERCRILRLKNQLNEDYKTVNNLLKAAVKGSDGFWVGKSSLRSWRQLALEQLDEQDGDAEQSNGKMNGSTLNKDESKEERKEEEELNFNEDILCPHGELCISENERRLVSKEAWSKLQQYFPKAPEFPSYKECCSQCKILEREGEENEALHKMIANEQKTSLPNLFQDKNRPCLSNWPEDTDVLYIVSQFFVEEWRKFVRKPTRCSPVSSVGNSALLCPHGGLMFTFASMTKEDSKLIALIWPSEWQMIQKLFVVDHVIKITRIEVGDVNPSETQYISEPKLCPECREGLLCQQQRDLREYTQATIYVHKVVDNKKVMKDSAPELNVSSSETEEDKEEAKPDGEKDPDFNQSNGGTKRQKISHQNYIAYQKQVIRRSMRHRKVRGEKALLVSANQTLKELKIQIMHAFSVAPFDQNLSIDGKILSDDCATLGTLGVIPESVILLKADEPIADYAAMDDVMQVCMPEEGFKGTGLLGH
Procedure, shortened: as §1

USP5 = target: T4, USP5 (UniProt P45974)
T4 sequence (whole entry): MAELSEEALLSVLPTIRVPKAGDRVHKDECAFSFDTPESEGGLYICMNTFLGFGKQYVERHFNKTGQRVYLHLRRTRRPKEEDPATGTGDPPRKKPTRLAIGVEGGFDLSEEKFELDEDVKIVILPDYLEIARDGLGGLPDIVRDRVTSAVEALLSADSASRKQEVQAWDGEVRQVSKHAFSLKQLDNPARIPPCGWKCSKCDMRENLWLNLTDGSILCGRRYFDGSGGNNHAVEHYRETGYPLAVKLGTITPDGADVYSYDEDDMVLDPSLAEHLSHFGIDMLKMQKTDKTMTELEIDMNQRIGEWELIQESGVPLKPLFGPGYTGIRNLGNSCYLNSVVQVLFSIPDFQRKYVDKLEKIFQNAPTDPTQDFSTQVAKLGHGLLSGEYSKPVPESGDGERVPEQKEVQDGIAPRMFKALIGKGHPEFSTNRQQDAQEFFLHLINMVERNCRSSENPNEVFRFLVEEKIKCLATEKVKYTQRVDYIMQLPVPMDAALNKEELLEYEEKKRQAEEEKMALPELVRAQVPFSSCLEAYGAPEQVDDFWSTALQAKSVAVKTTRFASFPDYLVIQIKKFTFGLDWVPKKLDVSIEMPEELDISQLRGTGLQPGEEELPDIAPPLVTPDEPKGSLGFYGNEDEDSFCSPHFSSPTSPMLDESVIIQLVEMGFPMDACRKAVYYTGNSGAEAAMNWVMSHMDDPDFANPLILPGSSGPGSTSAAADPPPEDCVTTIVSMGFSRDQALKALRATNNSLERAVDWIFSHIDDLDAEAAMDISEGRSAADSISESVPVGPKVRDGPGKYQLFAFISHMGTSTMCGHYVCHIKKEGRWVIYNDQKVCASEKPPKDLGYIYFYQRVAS
Procedure, shortened: as §1

USP54 = USP54 (UniProt Q70EL1)
Procedure, shortened: as §1

USP7 = USP7 (UniProt Q93009)
Procedure, shortened: as §1

USP8 = target: T5, USP8 (UniProt P40818)
T5 sequence (whole entry): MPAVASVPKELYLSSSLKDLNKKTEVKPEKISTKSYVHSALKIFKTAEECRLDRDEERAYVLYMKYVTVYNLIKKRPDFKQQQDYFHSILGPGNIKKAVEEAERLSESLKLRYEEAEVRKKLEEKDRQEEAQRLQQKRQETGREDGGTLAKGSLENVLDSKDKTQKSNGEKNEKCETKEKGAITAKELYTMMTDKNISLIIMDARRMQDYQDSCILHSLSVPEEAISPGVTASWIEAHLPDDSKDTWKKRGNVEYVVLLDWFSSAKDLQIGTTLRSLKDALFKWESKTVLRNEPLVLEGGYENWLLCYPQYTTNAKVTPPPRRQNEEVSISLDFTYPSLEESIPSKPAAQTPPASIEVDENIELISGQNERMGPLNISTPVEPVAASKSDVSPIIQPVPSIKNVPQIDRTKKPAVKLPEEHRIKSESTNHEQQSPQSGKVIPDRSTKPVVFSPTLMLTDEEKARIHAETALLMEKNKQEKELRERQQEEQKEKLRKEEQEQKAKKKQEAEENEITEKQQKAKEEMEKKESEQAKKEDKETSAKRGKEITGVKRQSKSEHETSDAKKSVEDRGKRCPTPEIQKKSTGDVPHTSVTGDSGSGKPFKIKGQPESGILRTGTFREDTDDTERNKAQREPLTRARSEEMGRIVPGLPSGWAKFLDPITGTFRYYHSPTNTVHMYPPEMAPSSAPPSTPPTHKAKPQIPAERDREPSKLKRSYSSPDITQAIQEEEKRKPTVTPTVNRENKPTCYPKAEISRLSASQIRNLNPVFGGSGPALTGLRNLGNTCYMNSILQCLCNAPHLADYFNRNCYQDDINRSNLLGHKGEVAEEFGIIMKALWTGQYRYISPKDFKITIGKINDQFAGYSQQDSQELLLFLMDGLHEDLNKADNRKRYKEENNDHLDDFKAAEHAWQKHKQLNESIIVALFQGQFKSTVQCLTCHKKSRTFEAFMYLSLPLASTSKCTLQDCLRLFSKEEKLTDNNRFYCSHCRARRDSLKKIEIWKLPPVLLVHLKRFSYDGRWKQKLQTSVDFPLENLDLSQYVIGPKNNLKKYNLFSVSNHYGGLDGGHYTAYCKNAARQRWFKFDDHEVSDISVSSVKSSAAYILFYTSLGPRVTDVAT
Procedure, shortened: as §1

Measured: log2 ratio of Biotin-Ahx-Ub-VS probe labelling

Sequence of USP7 (Q93009 whole entry, looked up): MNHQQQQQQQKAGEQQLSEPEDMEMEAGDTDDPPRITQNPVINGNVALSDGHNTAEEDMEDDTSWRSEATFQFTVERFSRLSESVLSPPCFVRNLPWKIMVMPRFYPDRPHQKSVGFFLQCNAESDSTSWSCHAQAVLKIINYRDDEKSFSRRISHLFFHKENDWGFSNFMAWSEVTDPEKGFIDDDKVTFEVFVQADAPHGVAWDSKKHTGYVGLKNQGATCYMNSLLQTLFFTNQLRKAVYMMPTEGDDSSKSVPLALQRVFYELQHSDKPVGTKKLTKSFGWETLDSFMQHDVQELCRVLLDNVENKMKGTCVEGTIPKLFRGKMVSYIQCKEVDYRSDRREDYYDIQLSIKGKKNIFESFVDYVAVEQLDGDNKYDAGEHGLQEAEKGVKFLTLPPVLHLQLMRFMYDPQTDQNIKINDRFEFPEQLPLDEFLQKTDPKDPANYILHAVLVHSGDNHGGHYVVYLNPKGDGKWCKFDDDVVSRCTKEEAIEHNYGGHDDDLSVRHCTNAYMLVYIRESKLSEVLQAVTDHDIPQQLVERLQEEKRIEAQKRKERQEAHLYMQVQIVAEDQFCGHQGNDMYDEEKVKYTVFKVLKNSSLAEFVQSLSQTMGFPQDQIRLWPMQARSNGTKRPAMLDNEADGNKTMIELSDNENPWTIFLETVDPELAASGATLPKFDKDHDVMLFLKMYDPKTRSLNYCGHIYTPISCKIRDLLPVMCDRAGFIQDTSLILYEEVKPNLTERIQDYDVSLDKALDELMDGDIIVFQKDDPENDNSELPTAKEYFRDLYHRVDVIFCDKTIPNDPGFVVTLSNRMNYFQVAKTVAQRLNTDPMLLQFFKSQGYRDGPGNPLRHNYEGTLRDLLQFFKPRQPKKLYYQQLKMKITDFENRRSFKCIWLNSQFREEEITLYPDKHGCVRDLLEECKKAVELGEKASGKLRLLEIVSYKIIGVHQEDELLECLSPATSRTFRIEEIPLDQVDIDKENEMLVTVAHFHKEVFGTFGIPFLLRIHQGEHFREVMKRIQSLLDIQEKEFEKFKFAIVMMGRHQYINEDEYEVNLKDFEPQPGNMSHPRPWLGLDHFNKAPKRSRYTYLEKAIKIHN
Sequence of USP54 (Q70EL1 whole entry): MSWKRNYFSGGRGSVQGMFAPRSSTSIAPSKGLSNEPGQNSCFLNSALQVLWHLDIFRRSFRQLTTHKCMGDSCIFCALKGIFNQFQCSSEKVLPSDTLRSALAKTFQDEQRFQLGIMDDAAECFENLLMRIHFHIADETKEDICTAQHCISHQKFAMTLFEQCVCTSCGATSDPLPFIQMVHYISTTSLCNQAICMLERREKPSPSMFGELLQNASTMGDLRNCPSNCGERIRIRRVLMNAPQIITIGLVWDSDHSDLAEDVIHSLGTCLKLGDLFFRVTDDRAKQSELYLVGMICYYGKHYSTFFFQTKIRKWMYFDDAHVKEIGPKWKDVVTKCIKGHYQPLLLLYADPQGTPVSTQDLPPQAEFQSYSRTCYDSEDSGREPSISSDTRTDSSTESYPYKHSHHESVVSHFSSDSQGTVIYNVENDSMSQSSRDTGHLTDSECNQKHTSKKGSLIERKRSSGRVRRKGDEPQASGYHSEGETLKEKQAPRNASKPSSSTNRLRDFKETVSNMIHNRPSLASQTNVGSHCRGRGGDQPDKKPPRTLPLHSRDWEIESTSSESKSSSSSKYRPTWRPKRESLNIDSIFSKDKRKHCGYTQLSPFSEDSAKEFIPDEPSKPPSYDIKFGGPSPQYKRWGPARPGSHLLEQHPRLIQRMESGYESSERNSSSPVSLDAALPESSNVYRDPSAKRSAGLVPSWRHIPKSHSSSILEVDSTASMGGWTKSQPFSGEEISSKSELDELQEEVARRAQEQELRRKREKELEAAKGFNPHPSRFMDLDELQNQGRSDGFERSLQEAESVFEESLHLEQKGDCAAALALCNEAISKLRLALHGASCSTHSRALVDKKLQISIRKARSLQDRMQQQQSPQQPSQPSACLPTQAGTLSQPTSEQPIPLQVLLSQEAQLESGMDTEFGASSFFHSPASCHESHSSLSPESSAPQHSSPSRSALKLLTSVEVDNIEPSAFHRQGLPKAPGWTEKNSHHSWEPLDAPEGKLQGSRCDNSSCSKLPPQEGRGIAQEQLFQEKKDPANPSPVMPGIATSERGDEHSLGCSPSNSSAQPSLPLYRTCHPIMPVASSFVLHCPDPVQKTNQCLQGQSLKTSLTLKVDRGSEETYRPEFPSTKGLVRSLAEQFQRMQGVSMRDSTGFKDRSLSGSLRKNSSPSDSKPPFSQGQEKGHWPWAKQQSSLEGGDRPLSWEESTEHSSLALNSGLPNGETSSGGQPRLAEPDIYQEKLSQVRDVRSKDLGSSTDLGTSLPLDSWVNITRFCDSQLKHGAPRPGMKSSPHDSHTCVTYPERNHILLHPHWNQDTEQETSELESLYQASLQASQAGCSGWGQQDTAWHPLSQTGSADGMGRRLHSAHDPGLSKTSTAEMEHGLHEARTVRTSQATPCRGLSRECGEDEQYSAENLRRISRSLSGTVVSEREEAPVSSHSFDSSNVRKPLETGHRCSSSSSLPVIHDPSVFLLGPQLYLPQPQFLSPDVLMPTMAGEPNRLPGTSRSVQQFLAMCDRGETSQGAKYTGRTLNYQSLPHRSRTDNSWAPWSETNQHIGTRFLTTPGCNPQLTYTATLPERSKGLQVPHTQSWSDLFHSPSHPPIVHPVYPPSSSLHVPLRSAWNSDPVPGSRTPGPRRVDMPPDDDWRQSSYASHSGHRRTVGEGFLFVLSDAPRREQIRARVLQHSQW
Sequence of USP46 (P62068 whole entry): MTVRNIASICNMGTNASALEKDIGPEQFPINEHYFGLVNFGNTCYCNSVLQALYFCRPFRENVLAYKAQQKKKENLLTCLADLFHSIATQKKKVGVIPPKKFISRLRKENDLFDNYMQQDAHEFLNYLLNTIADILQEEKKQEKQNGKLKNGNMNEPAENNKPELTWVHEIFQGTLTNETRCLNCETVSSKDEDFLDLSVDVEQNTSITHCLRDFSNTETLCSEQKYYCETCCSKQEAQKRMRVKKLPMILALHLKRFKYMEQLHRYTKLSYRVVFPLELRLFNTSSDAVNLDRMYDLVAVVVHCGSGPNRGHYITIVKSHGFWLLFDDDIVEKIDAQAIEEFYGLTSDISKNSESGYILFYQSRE

CN(Cc1nc2ccccc2[nH]1)C(=O)CCl.Cl
inactive: USP42 0.698 | USP46 -0.254 | USP47 -0.178 | USP5 0.118 | USP54 -0.517 | USP8 -0.0998
active: USP48 -1.14 | USP7 -1.36

— the supplement of paper PMC11732987, “Enantioselective OTUD7B fragment discovery through chemoproteomics screening and high-throughput optimisation” (Communications Chemistry, 2025)
